Results filed as inconclusive are left out. Active and inactive are the calls of the source. Rule for the calls, unless noted: active = hit-call score of the fitted dose curve at least 0.9, where 1 is the maximum; inactive = score below 0.9.
What was measured:
[1] = ATG_PBREM_CIS: Attagene CIS-FACTORIAL HepG2 Assay for human Phenobarbital-responsive Enhancer Module (PBREM) (AID 2282955); details: HepG2 PBREM cis-reporter, Attagene multiplexed transcription; actives raise or lower the signal
Outline: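 Fluorescence of labelled reporter cDNA fragments, resolved by capillary electrophoresis, gives mRNA induction in transfected HepG2 cells treated for 24 h; DMSO serves as negative control and baseline.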

[2] = target: Paired box protein Pax-6 (Homo sapiens) (UniProt P26367); test: ATG_Pax6_CIS: Attagene CIS-FACTORIAL HepG2 Assay for human Paired Box 6 (PAX6) (AID 2282956); details: HepG2 CIS-FACTORIAL PAX6 reporter transcription, RNA readout; actives raise or lower the signal
Chain of Paired box protein Pax-6 (Homo sapiens) (P26367 whole entry, looked up): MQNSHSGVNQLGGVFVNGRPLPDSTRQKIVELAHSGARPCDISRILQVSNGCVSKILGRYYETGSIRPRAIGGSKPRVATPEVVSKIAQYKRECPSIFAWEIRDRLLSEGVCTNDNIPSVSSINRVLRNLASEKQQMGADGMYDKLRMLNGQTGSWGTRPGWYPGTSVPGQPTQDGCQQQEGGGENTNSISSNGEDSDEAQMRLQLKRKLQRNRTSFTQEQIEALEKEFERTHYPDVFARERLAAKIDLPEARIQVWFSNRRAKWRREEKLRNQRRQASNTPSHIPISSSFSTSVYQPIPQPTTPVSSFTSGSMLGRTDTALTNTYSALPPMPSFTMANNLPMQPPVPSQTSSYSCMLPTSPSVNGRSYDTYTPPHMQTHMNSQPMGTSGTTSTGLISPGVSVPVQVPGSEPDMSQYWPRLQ
Outline: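 Fluorescent RT-PCR products separated by capillary electrophoresis report PAX6-linked promoter mRNA in HepG2 cells 24 h post-dose. Curves fitted bidirectionally, DMSO as negative control.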

[3] = ATG_PXRE_CIS: Attagene CIS-FACTORIAL HepG2 Assay for human Pregnane X Receptor Element (PXRE) (AID 2282957); details: HepG2 Attagene CIS-FACTORIAL PXRE reporter, mRNA; actives raise or lower the signal
Outline: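 After a 24 h chemical incubation, total RNA from transfected HepG2 cells was reverse-transcribed and reporter cDNA amplified, FAM-labeled, HpaI-digested and sized by capillary electrophoresis. DMSO served as baseline for bidirectional curve fitting.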

[4] = ATG_PPRE_CIS: Attagene CIS-FACTORIAL HepG2 Assay for human Peroxisome Proliferator-activated Response Element (PPRE) (AID 2282958); details: HepG2 PPRE cis-element reporter, Attagene transcription factor profiling; actives raise or lower the signal
Outline: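 Cells are first transfected transiently with the multiplexed reporter library, then dosed for 24 h. Total RNA is reverse-transcribed, amplified, fluorescently end-labeled and HpaI-cut before capillary electrophoresis; activity is fitted bidirectionally against DMSO controls.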

[5] = ATG_RORE_CIS: Attagene CIS-FACTORIAL HepG2 Assay for human RAR-related Orphan Receptor Element (RORE) (AID 2282959); details: HepG2 Attagene cis-factorial RORE reporter, mRNA; actives raise or lower the signal
Outline: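 Cells were HepG2 carrying transfected cis-regulated reporter constructs, dosed for 24 hours. Total RNA was reverse-transcribed and reporter cDNA amplified, fluorescently labeled and sized by capillary electrophoresis. Activity was fitted bidirectionally relative to DMSO.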

[6] = ATG_Sox_CIS: Attagene CIS-FACTORIAL HepG2 Assay for human SRY-box transcription factor (SOX) (AID 2282960); details: HepG2 Attagene cis-factorial SOX reporter, mRNA; actives raise or lower the signal
Outline: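 Transient MRTU transfection of HepG2; 24 h compound incubation; TriZol RNA, oligo(dT) RT, PCR, 6-FAM primer extension, HpaI cut, CE. Bidirectional fit, DMSO = baseline.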

[7] = target: Transcription factor Sp1 (Homo sapiens) (UniProt P08047); test: ATG_Sp1_CIS: Attagene CIS-FACTORIAL HepG2 Assay for human Specificity Protein 1 (Sp1) (AID 2282961); details: HepG2 Sp1 cis-reporter transcription, actives raise or lower the signal
Chain of Transcription factor Sp1 (Homo sapiens) (P08047 whole entry, looked up): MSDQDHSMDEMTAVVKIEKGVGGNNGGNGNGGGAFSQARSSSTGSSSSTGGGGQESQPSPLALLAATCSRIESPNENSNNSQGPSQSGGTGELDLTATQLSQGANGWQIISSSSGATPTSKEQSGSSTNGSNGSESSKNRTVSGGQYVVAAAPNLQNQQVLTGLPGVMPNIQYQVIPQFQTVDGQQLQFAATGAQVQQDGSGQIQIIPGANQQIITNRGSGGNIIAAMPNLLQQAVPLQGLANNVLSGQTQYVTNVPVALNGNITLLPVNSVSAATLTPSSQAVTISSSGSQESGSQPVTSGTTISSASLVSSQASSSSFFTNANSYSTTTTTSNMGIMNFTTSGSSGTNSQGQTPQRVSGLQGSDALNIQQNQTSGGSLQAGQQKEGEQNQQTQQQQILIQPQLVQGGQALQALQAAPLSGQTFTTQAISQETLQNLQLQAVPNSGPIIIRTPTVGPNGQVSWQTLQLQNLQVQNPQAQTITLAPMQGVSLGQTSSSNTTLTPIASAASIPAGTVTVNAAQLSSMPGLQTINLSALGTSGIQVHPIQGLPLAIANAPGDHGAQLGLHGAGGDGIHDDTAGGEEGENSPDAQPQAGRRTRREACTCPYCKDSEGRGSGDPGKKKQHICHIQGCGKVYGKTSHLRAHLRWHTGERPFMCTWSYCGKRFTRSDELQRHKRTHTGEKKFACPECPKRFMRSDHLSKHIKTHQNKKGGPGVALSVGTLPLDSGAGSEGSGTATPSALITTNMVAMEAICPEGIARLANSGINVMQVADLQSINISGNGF
Outline: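 Endogenous Sp1 activity was gauged in human liver HepG2 cells bearing transfected reporter units under a cis-regulating promoter. After 24 h dosing, reporter mRNA was quantified by RT-PCR with capillary electrophoresis, and activity fitted bidirectionally versus DMSO.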

[8] = ATG_SREBP_CIS: Attagene CIS-FACTORIAL HepG2 Assay for human Sterol Regulatory Element Binding (SREBP) (AID 2282962); details: HepG2 Attagene cis-factorial SREBP reporter, mRNA; actives raise or lower the signal
Outline: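 Endogenous factor activity is measured in HepG2 through multiplexed reporter units under cis-element control. Following a 24 h incubation, reporter transcripts are reverse-transcribed, PCR-amplified and sized by capillary electrophoresis; activity is fitted in both directions relative to DMSO.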

[9] = target: Signal transducer and activator of transcription 3 (Homo sapiens) (UniProt P40763); test: ATG_STAT3_CIS: Attagene CIS-FACTORIAL HepG2 Assay for human Signal Transducer and Activator of Transcription 3 (STAT3) (AID 2282963); details: HepG2, Attagene cis-factorial STAT3 reporter transcription; actives raise or lower the signal
Chain of Signal transducer and activator of transcription 3 (Homo sapiens) (P40763 whole entry, looked up, the tested form may be a part): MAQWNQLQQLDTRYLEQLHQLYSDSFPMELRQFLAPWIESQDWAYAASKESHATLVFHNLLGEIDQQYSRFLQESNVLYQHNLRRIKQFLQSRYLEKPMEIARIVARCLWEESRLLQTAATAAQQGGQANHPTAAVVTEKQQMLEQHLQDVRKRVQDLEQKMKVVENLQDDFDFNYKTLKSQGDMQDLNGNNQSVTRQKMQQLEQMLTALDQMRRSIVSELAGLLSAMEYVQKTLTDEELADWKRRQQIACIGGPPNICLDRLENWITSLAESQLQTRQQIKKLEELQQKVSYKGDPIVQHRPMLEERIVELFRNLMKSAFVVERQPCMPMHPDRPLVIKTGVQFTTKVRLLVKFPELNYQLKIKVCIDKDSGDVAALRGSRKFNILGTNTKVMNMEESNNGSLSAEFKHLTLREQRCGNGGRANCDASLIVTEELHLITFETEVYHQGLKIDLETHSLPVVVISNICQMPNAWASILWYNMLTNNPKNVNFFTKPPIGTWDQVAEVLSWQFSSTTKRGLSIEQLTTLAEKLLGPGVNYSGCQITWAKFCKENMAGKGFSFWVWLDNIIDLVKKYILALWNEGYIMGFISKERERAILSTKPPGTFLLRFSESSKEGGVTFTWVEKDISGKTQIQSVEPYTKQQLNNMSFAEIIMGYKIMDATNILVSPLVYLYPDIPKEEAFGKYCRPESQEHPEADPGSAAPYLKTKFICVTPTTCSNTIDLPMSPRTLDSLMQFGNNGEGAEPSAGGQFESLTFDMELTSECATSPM
Outline: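 Fluorescence intensity of 6-FAM-labelled reporter fragments, separated by capillary electrophoresis after RT-PCR, gave the signal. Cells were HepG2 transfected with cis-element reporter units and treated 24 h; fitting was bidirectional relative to DMSO.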

[10] = ATG_TA_CIS: Attagene CIS-FACTORIAL HepG2 Assay for human TA Basal Promoter (AID 2282964); details: HepG2 Attagene CIS-factorial TA basal promoter reporter; actives raise or lower the signal
Outline: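 Read-out: fluorescent reporter-transcript fragments resolved by capillary electrophoresis after RT-PCR and HpaI digestion. Source: HepG2 cells carrying transiently transfected multi-reporter cis constructs, treated 24 h. Endpoint fitted bidirectionally relative to DMSO.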

[11] = ATG_TCF_b_cat_CIS: Attagene CIS-FACTORIAL HepG2 Assay for human T-Cell-Factor with beta-catenin (TCF/b-cat) (AID 2282965); details: HepG2 TCF/beta-catenin cis-reporter transcription, actives raise or lower the signal
Outline: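 Cells of the HepG2 line carry transiently transfected reporter units whose promoters respond to endogenous factors. Twenty-four hours post-dosing, reporter mRNA induction is measured by fluorescent RT-PCR and capillary electrophoresis, with DMSO as baseline.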

[12] = ATG_TAL_CIS: Attagene CIS-FACTORIAL HepG2 Assay for human TAL Basal Promoter (AID 2282966); details: HepG2 Attagene cis-factorial TAL promoter reporter; actives raise or lower the signal;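 note: background control endpoint measuring basal TAL promoter reporter mRNA not a specific factor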
Outline: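 Basal-promoter background-control endpoint from a multiplexed HepG2 reporter panel. Cells were exposed 24 h, then reporter mRNA was read by RT-PCR/CE fluorescence and fitted in both directions relative to DMSO.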

[13] = ATG_TGFb_CIS: Attagene CIS-FACTORIAL HepG2 Assay for human Transforming Growth Factor (TGF) (AID 2282967); details: HepG2 Attagene CIS TGFb reporter, mRNA transcription; actives raise or lower the signal
Outline: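 Transient MRTU transfection of HepG2 (FuGene 6). Dose 24 h. TriZol RNA, oligo(dT) RT, PCR, 6-FAM primer extension, HpaI cut, CE. Bidirectional fit, DMSO = baseline.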

[14] = ATG_VDRE_CIS: Attagene CIS-FACTORIAL HepG2 Assay for human Vitamin D Receptor Element (VDRE) (AID 2282968); details: HepG2 VDRE cis-reporter transcription, actives raise or lower the signal
Outline: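 Compounds were applied for 24 h to HepG2 cells transfected with promoter-regulated reporter units. Total RNA was reverse-transcribed, and reporter amplicons were fluorescently labelled and sized by capillary electrophoresis.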

[15] = target: Nuclear receptor subfamily 1 group I member 3 (Homo sapiens) (UniProt Q14994); test: ATG_CAR_TRANS: Attagene TRANS-FACTORIAL HepG2 Assay for human Constitutive Androstane Receptor (CAR) (AID 2282969; active = hit-call score of the fitted dose curve at least 0.9, where 1 is the maximum;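 note: activators raise reporter mRNA above DMSO so AC50 marks induction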); details: HepG2 Attagene TRANS-FACTORIAL CAR reporter
Chain of Nuclear receptor subfamily 1 group I member 3 (Homo sapiens) (Q14994 whole entry, looked up, the tested form may be a part): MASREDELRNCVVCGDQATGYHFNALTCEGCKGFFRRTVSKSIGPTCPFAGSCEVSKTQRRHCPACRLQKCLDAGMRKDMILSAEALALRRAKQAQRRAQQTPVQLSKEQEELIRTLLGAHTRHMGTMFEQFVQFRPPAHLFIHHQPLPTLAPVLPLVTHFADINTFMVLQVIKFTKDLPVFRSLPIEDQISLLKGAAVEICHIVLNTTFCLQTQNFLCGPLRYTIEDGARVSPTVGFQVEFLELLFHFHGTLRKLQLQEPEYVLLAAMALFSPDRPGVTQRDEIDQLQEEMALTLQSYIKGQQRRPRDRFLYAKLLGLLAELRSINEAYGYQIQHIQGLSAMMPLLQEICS
Outline: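 Transiently transfected HepG2, multiplex TRANS reporters (CAR-Gal4 chimera driving GAL4-UAS reporter). 24 h dosing. Readout: reporter transcript by RT-PCR + capillary electrophoresis, fluorescence intensity; positive direction vs DMSO.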

[16] = target: Estrogen receptor (Homo sapiens) (UniProt P03372); test: ATG_ERa_TRANS: Attagene TRANS-FACTORIAL HepG2 Assay for human Estrogen Receptor alpha (ERa) (AID 2282970; active = hit-call score of the fitted dose curve at least 0.9, where 1 is the maximum); details: HepG2 Attagene TRANS ERa GAL4 reporter, mRNA
Chain of Estrogen receptor (Homo sapiens) (P03372 whole entry, looked up, the tested form may be a part): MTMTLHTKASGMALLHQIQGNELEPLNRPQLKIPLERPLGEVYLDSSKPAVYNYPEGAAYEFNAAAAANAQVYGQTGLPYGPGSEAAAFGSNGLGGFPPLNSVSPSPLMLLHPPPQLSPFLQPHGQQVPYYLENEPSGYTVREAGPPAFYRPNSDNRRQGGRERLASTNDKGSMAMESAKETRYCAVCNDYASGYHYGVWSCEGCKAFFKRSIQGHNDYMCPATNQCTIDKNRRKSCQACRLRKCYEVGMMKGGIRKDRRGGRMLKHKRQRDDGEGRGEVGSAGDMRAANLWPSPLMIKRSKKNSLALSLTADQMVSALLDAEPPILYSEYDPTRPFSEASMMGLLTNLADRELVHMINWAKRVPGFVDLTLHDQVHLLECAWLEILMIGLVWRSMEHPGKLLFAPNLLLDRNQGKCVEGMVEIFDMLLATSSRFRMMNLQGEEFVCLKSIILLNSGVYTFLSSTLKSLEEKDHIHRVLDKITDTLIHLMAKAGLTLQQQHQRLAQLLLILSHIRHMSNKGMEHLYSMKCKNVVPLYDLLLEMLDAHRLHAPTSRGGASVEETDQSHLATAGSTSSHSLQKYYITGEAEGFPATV
Outline: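 Gal4-fusion ERa transactivation, measured as reporter transcript level in transiently transfected HepG2 cells. Exposure 24 h; RT-PCR plus capillary electrophoresis with fluorescence detection.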

[17] = target: Steroid hormone receptor ERR1 (Homo sapiens) (UniProt P11474); test: ATG_ERRa_TRANS: Attagene TRANS-FACTORIAL HepG2 Assay for human Estrogen-Related Receptor alpha (ERRa) (AID 2282971; active = hit-call score of the fitted dose curve at least 0.9, where 1 is the maximum); details: HepG2 Attagene TRANS reporter, ERRa transactivation
Chain of Steroid hormone receptor ERR1 (Homo sapiens) (P11474 whole entry, looked up, the tested form may be a part): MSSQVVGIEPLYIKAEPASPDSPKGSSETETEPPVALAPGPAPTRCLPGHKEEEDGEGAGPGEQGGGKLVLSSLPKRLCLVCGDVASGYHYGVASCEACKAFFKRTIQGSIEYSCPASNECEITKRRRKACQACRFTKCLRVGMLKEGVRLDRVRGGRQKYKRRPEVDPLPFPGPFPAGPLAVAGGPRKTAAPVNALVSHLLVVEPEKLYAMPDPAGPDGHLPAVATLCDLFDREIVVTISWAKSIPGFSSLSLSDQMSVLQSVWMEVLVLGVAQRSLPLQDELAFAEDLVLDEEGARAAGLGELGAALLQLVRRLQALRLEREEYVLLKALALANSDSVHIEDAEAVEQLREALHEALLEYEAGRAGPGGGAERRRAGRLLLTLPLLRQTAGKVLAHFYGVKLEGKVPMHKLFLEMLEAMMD
Outline: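 HepG2 cells transiently transfected with GAL4-UAS reporter units and chimeric NR-Gal4 constructs; after 24 hour compound incubation, reporter mRNA quantified by RT-PCR, fluorescent labelling and capillary electrophoresis, gain of signal versus DMSO.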

[18] = target: X-box-binding protein 1 (Homo sapiens) (UniProt P17861); test: ATG_Xbp1_CIS: Attagene CIS-FACTORIAL HepG2 Assay for human X-box Binding Protein 1 (XBP1) (AID 2282972); details: HepG2 XBP1 cis-element reporter, Attagene multiplex; actives raise or lower the signal
Chain of X-box-binding protein 1 (Homo sapiens) (P17861 whole entry, looked up): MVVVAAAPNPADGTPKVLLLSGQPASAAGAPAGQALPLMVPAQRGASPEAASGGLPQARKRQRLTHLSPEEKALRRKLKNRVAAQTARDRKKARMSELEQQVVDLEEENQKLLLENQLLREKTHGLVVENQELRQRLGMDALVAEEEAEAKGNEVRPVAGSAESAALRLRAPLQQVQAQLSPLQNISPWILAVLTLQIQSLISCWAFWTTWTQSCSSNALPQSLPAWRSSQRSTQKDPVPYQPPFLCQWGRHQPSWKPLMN
Outline: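 Multiplexed cis-reporter readout in transfected HepG2 liver cells. Exposure lasted 24 hours. Activity in either direction was fitted against DMSO as negative control and baseline.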

[19] = ATG_M_19_TRANS: Attagene TRANS-FACTORIAL HepG2 Assay for M19 Transcription Factor (Internal Marker) (AID 2282974; active = hit-call score of the fitted dose curve at least 0.9, where 1 is the maximum); details: HepG2 Attagene TRANS-FACTORIAL M19 internal marker reporter
Outline: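 Cells: human HepG2, transiently transfected with multiplexed reporter transcription units. Exposure: 24 h. Detection: RT-PCR of reporter mRNA with capillary electrophoresis. Analysis: gain-of-signal vs DMSO.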

Measured: AC50

C=C(C)CN(CC)c1c([N+](=O)[O-])cc(C(F)(F)F)cc1[N+](=O)[O-]
active: [1] 13.3 µM | [3] 9.5 µM | [14] 25.1 µM | [16] 30.7 µM
inactive: all other assays above

N#Cc1c(Cl)cccc1Cl
active: [3] 21.6 µM
not listed: [14] | [17]
inactive: all other assays above

Clc1nc(Cl)nc(Nc2ccccc2Cl)n1
active: [3] 39.7 µM | [4] 18.7 µM
not listed: [15] | [16] | [17]
inactive: all other assays above

O=C(Nc1ccccc1-c1ccc(Cl)cc1)c1cccnc1Cl
active: [1] 17.7 µM | [3] 4.77 µM | [7] 19.8 µM | [14] 13.7 µM
not listed: [2] | [19]
inactive: all other assays above

From PubChem BioAssay (EPA / NIEHS)
